Data on 13 molecules can be found in PubChem BioAssay (NCATS).

One experiment deals with CRL-7250. The experiment in a line: Cytotoxic Profiling of Annotated Libraries Using Quantitative High-Throughput Screening (AID 1296008). For max response: % is set by controls: 0 for no effect and ±100 for the full control effect. Note: nearly all actives have a fitted effect of over 60% in size. Note: potency is the fitted concentration of half-maximal effect. Particulars: Five cell lines viability, CellTiter-Glo ATP luminescence, 48-72 h; max response: stronger effect = lower value. In outline: (§1)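 Cytotoxicity was measured as CellTiter-Glo ATP luminescence, read after 10 min at room temperature. Compound treatment of the cells lasted 48 or 72 hr at 37 degrees Celsius in a qHTS format.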
On the technique in general: ATP-based viability assays read luminescence as a measure of living cells.

The subject of another experiment is HaCat. The experiment is described as above. Particulars: Five cell lines viability, CellTiter-Glo ATP luminescence, 48-72 h; max response: stronger effect = lower value. In a few lines:
as §1

The subject of experiment [1] is NIH3T3. Described as above. To be noted: Five cell lines viability, CellTiter-Glo ATP luminescence, 48-72 h; max response: stronger effect = lower value. In outline:
as §1

For the next experiment, the system named is CAOV3. Nature of the experiment: Primary qHTS to identify gynecologic anti-cancer compounds using libraries of approved drugs and bioactive compounds (AID 1345084). Note: nearly all actives have a fitted effect of over 55% in size. Note: potency is the fitted concentration of half-maximal effect. To be noted: Gynecologic cancer cell panel viability, ATPlite luminescence, 48 h; series mostly up to 57.5 µM. In outline:
(§2)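 Luminescence from the ATPlite ATP-monitoring reagent indicates viable cell number; lower signal means cytotoxicity. Cells received compound 16 h after seeding and were exposed for 48 h across five concentrations.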
A general note: qHTS replaces the single test concentration by a dilution series.

The test system of the next experiment is CASKI. Described as above. Particulars: Gynecologic cancer cell panel viability, ATPlite luminescence, 48 h; series mostly up to 57.5 µM. In a few lines:
as §2

The test system of another experiment is HeLa. Described as above. To be noted: Gynecologic cancer cell panel viability, ATPlite luminescence, 48 h; series mostly up to 57.5 µM. In a few lines: as §2
Another experiment relates to Hek293T. Described as above. Particulars: Gynecologic cancer cell panel viability, ATPlite luminescence, 48 h, control line for the selectivity index; series mostly up to 57.5 µM. In a few lines:
as §2

The subject of the next experiment is JEG-3. Described as above. Particulars: Gynecologic cancer cell panel viability, ATPlite luminescence, 48 h; series mostly up to 57.5 µM. In a few lines:
as §2

The next experiment concerns OV90. Described as above. Particulars: Gynecologic cancer cell panel viability, ATPlite luminescence, 48 h; series mostly up to 57.5 µM. In a few lines:
as §2

The test system of another experiment is PA-1. The description is as above. To be noted: Gynecologic cancer cell panel viability, ATPlite luminescence, 48 h; series mostly up to 57.5 µM. In outline:
as §2

A further experiment has as its system KB-3-1. Nature of the experiment: Cytotoxic Profiling of Annotated Libraries Using Quantitative High-Throughput Screening (AID 1296008). For max response: % is set by controls: 0 for no effect and ±100 for the full control effect. Note: nearly all actives have a fitted effect of over 60% in size. Note: potency is the fitted concentration of half-maximal effect. Particulars: Five cell lines viability, CellTiter-Glo ATP luminescence, 48-72 h; max response: stronger effect = lower value. In a few lines: as §1
The subject of experiment [2] is NIH3T3. The experiment in a line: qHTS assay to identify novel small-molecules to repurpose for Merkel cell carcinoma treatment (AID 1296009). Note: nearly all actives have a fitted effect of over 60% in size. To be noted: MCC and control cell lines, CellTiter-Glo viability, 72 h; series mostly up to 44.8 µM. In outline: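 Cell viability measured by CellTiter-Glo following 72 hr compound treatment at 37 degree celsius, with NPC and MIPE libraries tested in 8- and 11-point concentration series.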

A further experiment has as its system C33A. Nature of the experiment: Primary qHTS to identify gynecologic anti-cancer compounds using libraries of approved drugs and bioactive compounds (AID 1345084). Note: nearly all actives have a fitted effect of over 55% in size. Note: potency is the fitted concentration of half-maximal effect. To be noted: Gynecologic cancer cell panel viability, ATPlite luminescence, 48 h; series mostly up to 57.5 µM. In outline: as §2
A further experiment deals with Es-2. The experiment is described as above. Particulars: Gynecologic cancer cell panel viability, ATPlite luminescence, 48 h; series mostly up to 57.5 µM. In outline: as §2

Molecules are shown by their SMILES. Results filed as inconclusive are left out. Values without a mark were called inactive. Activity calls are given as the source filed them. Calls come from the whole dose curve; as a rule, active = well fitted curve in the direction sought with a large enough effect; inconclusive = small, poorly fitted or top-dose-only effect, or another doubt; inactive = no such curve, though single readings can be large; an effect the other way counts as inactive or inconclusive.

Take `CC(=O)NC(C)c1cnc(-c2cnc(Oc3ccc(OC(C)C)cc3)s2)s1` (configuration not stated): the max response in the experiment with CRL-7250 is -17.1%; in the experiment on HaCat, 2.34%; in the experiment on NIH3T3 [1] it was 0.946%. Moreover, the Potency entry in the experiment with CAOV3, in the experiment on CASKI, in the experiment with HeLa, in the experiment with Hek293T, with JEG-3 and in the experiment on OV90 was “inactive” throughout. Besides, the Potency entry in the experiment with PA-1 is “inactive”.

For `CC(C)c1cc(-c2ccc(F)c3ccccc23)nc(N)n1`, the max response in the experiment with CRL-7250 is 2.23%; in the experiment on KB-3-1, -2.32%. Also, the molecule was called inactive in the experiment with NIH3T3 [1]. Also, the Potency result with NIH3T3 [2], in the experiment on C33A, in the experiment on CAOV3, in the experiment with CASKI, in the experiment with Es-2 and in the experiment on HeLa was “inactive” each time. Besides, the Potency entry in the experiment on Hek293T, in the experiment on JEG-3, in the experiment on OV90 and with PA-1 was “inactive” throughout.

`CCN(Cc1cc(Nc2nc(C)cn3c(-c4cn[nH]c4)cnc23)sn1)C(C)(C)CO`: the Potency is 73.1 nM (active) with CRL-7250; 1.46 µM (active) in the experiment on HaCat; 461 nM (active) with NIH3T3 [1]; 3.16 µM (active) in the experiment on Es-2; 3.55 µM (active) with Hek293T.

For the molecule `COc1cccc(-c2cc(F)ccc2C2Cc3nc(N)nc(C)c3C(=O)N2)n1` (configuration not stated), the Potency in the experiment on CRL-7250 is 146 nM (active); in the experiment with HaCat it was 0.0461 µM (active); in the experiment with NIH3T3 [1], 58 nM (active); in the experiment with Hek293T, 0.282 µM (active); with PA-1, 355 nM (active).

Regarding `Fc1ccc(N2CCCCC2)c(NC(=S)c2ccncc2)c1`, the values for the max response in the experiment on CRL-7250, with KB-3-1 and in the experiment with NIH3T3 [1] were 3.95%, -9.62% and -6.72%, respectively. Also, the Potency entry in the experiment with C33A, in the experiment with CAOV3, in the experiment on CASKI, in the experiment on Es-2, in the experiment with HeLa and with JEG-3 was “inactive” each time. Besides, the Potency result in the experiment on OV90 and in the experiment with PA-1 was “inactive” throughout.

Take `OC[C@H]1O[C@@H](OC/C=C/c2ccc(O)cc2)[C@H](O)[C@@H](O)[C@@H]1O`: the results for the max response in the experiment on CRL-7250, in the experiment with KB-3-1 and in the experiment with NIH3T3 [1] were -28.9%, -4.8% and -11.1%, respectively. The Potency entry in the experiment with C33A, in the experiment on CAOV3, in the experiment with CASKI, in the experiment with Es-2, with HeLa and with Hek293T was “inactive” each time. Also, the Potency entry with JEG-3, in the experiment on OV90 and in the experiment with PA-1 was “inactive” each time.

Take `COC(=O)C[C@H]1[C@]2(C)C3=C(C)[C@H](c4ccoc4)C[C@H]3O[C@@H]2[C@H](O)C2[C@](C)(C(=O)OC)C=CC(=O)[C@@]21C` (some centres not stated): the max response in the experiment with CRL-7250 was -6.81%; in the experiment on HaCat, -7.74%; in the experiment with NIH3T3 [1], 3.36%. Further, the Potency entry with C33A, in the experiment with CASKI, in the experiment on Es-2, in the experiment with HeLa, with Hek293T and in the experiment with JEG-3 was “inactive” each time. The Potency result with OV90 and in the experiment with PA-1 was “inactive” each time.

As to `CCN1CCC[C@@H]1CNC(=O)c1ccc2c(c1)NC(=O)c1cccc(C)c1S2`, in the experiment with CRL-7250, the max response is 2.08%. In addition, the molecule was classed as inactive with KB-3-1 and in the experiment with NIH3T3 [1]. Besides, the Potency entry with NIH3T3 [2], with C33A, with CAOV3, in the experiment on CASKI, with Es-2 and in the experiment on HeLa was “inactive” each time. Besides, the Potency result in the experiment with Hek293T, with JEG-3, in the experiment with OV90 and in the experiment on PA-1 was “inactive” in each case.

For the molecule `COc1ccc(S(=O)(=O)N2CCC[C@H]2C(=O)Nc2cc(C)cc(C)c2)cc1`, the max response is 2.15% in the experiment with CRL-7250 and 0.512% with NIH3T3 [1]. Also, in the experiment with KB-3-1, the molecule was called inactive. Besides, the Potency result in the experiment on C33A, in the experiment on CAOV3, with CASKI, in the experiment with Es-2, in the experiment on HeLa and with Hek293T was “inactive” each time. Moreover, the Potency entry with JEG-3, with OV90 and in the experiment on PA-1 was “inactive” each time.

For `CNc1cccc(CCOc2ccc3c(c2)CN(CC(F)(F)F)C(=O)[C@H](CC(=O)O)C3)n1`, the Potency is 82 nM (active) in the experiment with CRL-7250 and 116 nM (active) with NIH3T3 [1]. Further, the max response in the experiment on KB-3-1 is -2.45%. Besides, the Potency result in the experiment with C33A, in the experiment with CAOV3, in the experiment on CASKI, with Es-2, in the experiment with HeLa and in the experiment on Hek293T was “inactive” in each case. Moreover, the Potency entry in the experiment with JEG-3 and in the experiment with OV90 was “inactive” in each case.

For the molecule `CCOc1cn(-c2ccc(F)cc2C)nc1C(=O)Nc1ccc(Oc2ccnc3cc(OC)c(OC)cc23)c(F)c1`, the max response is -25.1% with CRL-7250 and 5.26% in the experiment with KB-3-1. Also, the Potency with NIH3T3 [1] is 5800 nM (active). Also, the Potency result with C33A, with CAOV3, in the experiment on CASKI, with Es-2, with HeLa and in the experiment with Hek293T was “inactive” each time. Moreover, the Potency result in the experiment with JEG-3, in the experiment on OV90 and with PA-1 was “inactive” each time.

For `Cc1c(OCc2cccc(-c3ccc(C(=O)O)cc3)c2)cc2c(c1C)C(=O)C(C1CCCC1)C2` (configuration not stated), the max response in the experiment on CRL-7250 was 3.68%; in the experiment on HaCat it was -12%; with NIH3T3 [1], -4.46%. Also, the Potency result in the experiment on C33A, in the experiment with Es-2, in the experiment on HeLa, in the experiment on Hek293T, with JEG-3 and in the experiment with OV90 was “inactive” each time. In addition, the Potency result with PA-1 is “inactive”.

On to `O=C(Nc1ccccc1Br)NC1CCN(c2ccc(C(F)(F)F)cn2)C1` (configuration not stated), for which the result with CRL-7250 was inactive. Also, the max response was -16.5% in the experiment on KB-3-1 and -7.45% with NIH3T3 [1]. In addition, the Potency entry in the experiment on C33A, in the experiment with CAOV3, in the experiment with CASKI, with Es-2, in the experiment on HeLa and in the experiment with Hek293T was “inactive” each time. Moreover, the Potency entry in the experiment on JEG-3, in the experiment on OV90 and in the experiment with PA-1 was “inactive” each time.
